High-throughput results: PubChem BioAssay, several laboratories
Most compounds without a hit are left out; they make up all but 4.2% or so of the library.
CHOP inh: inhibitors of CHOP induction in ER stress response; inhibition, % at 10 µM; CHO-K1 CHOP-promoter luciferase, tunicamycin-induced, 15-18 h; 220,000 compounds, 3.8% hits; AID 2732;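 active means compounds that reduced the stress-induced luciferase reporter signal by more than about 70% of percent inhibition, limit read from the data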;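 further: 0% = tunicamycin plus vehicle and 100% = wells without tunicamycin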
Hsp70 act: transcriptional activators of Hsp70; HeLa Hsp70 promoter luciferase reporter, luminescence; scaled: vehicle 0, proteasome-inhibitor control 100%; activation, % at 10 µM; AID 1203; 200,000 compounds, 0.04% hits;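 active means activation above the mean across all tested compounds plus 3 SD, cutoff set per campaign, cut at about 5.5% in these data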;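 further: 100% = MG132 at 30 µM as the positive control and 0% = DMSO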
S1P4 agonist: activates the human S1P4 receptor; AID 1509; S1P4-expressing cell line, agonist reporter assay; 220,000 compounds, 0.35% hits; O95977; activation, % at 4.98 µM; in the data active means activation above about 11%;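 further: 0% = DMSO vehicle and 100% = reference agonist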
Target sequence (O95977 whole entry, looked up): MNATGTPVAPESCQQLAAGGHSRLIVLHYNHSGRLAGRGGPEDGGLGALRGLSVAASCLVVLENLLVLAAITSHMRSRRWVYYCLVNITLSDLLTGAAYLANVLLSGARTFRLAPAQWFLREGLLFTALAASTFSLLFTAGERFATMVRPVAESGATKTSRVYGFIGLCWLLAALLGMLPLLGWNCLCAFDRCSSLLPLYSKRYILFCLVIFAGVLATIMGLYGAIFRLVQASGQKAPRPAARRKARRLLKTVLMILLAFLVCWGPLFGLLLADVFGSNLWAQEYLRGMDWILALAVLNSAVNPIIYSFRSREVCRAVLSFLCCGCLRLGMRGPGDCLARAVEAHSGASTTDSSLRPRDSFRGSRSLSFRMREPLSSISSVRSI
S1P4 antagonist: human S1P4 receptor antagonism; O95977; S1P4-expressing cells, antagonist mode, reporter read-out; inhibition, % at 4.98 µM; 220,000 compounds, 0.26% hits; in the data active means inhibition above about 29%;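 further: 0% = wells stimulated with agonist and 100% = vehicle wells without agonist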
An asterisk follows results filed as active; . = not tested or not shown.

SMILES	CHOP inh	Hsp70 act	S1P4 agonist	S1P4 antagonist
Cc1ccc(S(=O)(=O)n2nc(OC(=O)c3ccco3)cc2N)cc1	49.6	-0.2	0.2	-5.0
Cn1c(=S)n(/N=C/c2ccc3c(c2)OCO3)c2ccccc21	28.4	-0.2	2.1	-9.4
N#Cc1ccsc1NC(=O)CSc1nnc(-c2ccccc2)o1	20.9	0.1	-0.4	4.4
CCOc1ccc2nc(NC(=O)CSc3nc4cccnc4n3C)sc2c1	76.6*	-0.2	1.7	-13.6
Cc1ccc(Oc2cc(NC(=O)CCCn3nc([N+](=O)[O-])c(Cl)c3C)cc([N+](=O)[O-])c2)cc1	80.7*	0.2	-0.3	-4.8
COc1ccc(Cl)c(N2CCN(CCCNC(=O)Nc3ccc(C)cc3)CC2)c1	83.4*	-0.7	-1.6	-2.2
COc1cc(-n2nnnc2SC)c(OC)cc1Cl	-4.1	-0.1	1.1	-0.9
O=C(O)c1ccc(N/N=C/c2ccc(OC(=O)c3cccc(Cl)c3)cc2)cc1	79.4*	.	0.7	0.4
OC(CN1c2ccccc2Sc2ccccc21)Cn1nnc2ccccc21 (stereo unspecified)	63.2	0.2	-1.1	7.9
NC(=S)N=Nc1c(O)n(Cc2ccccc2)c2ccccc12	8.9	-0.3	-1.0	-17.8
Cc1c(N=C2N=C(NC(=O)Nc3ccc(Cl)cc3)c3ccccc32)c(=O)n(-c2ccccc2)n1C	92.4*	0.4	-1.6	-8.4
CCCCCCCC(=O)NNC(=O)c1c(O)c2ccccc2[nH]c1=O	70.5*	.	0.4	-21.8
CCc1ccc2[nH]c(=O)c(CN(Cc3ccccc3)C(=O)Nc3ccccc3OC)cc2c1	73.5*	0.1	-1.9	-3.6
CCCCCCCCCCC(=O)Nc1cccnc1	-1.6	-0.3	0.6	1.3
COc1cc(/C=N/NC(=O)COc2c(C)cc([N+](=O)[O-])cc2C)ccc1OC(=O)c1ccccc1Br	76.3*	-0.1	0.7	0.1
CC(C(=O)NCC1CCCCC1)N1CCN(S(=O)(=O)c2ccccc2F)CC1 (stereo unspecified)	22.4	0.1	0.6	-6.4
Cc1ccccc1C(=O)Nc1sc(C)c(C)c1C(=O)c1ccccc1	58.3	-0.3	0.3	3.8
O=C(CN1C(=O)C2C3C=CC(C3)C2C1=O)N1CC(=O)N(CCc2ccccc2)C(=O)C1 (stereo unspecified)	73.9*	0.0	0.5	-27.6
Cc1cc(C)nc(SCc2nnc(SCC(=O)Nc3ccc(Cl)c(C(F)(F)F)c3)o2)n1	75.5*	-0.2	-0.4	-3.1
Cc1ccc(C(=O)CC(c2cccs2)S(=O)(=O)c2ccc(C)cc2)cc1 (stereo unspecified)	-17.6	-0.5	-0.2	-10.0
Cc1ccccc1OCC(=O)N/N=C/c1cn(Cc2ccccc2)c2ccccc12	73.4*	-0.3	-0.1	-17.9
COc1ccc(NC(=O)N(CCN2CCCC2)Cc2cc3cc(OC)c(OC)cc3[nH]c2=O)cc1	78.3*	0.2	0.4	15.8
C=C(C)CN(CC)C(=O)CC1C(=O)NCCN1Cc1c(F)cccc1Cl (stereo unspecified)	-13.6	0.1	0.2	-2.8
O=C1c2ccccc2C(=O)c2cc(NC(=O)C3CC3)ccc21	42.4	-0.1	-1.4	1.0
Cc1nn(CC(O)CN2c3ccccc3Sc3ccccc32)c(C)c1Br (stereo unspecified)	76.6*	-0.1	-2.7	1.6
SMILES	CHOP inh	Hsp70 act	S1P4 agonist	S1P4 antagonist
CN1CCN(C(=O)C23CCC(C)(C(=O)C2Br)C3(C)C)CC1 (stereo unspecified)	-6.2	.	-2.0	-9.0
COC(=O)C1=C(C)NC(=O)/C1=C\c1cc(C)n(-c2ccccc2C)c1C	64.5	-0.3	1.8	5.4
COc1cccc(N2CCN(C(=O)c3[nH]c(C)c(C(C)=O)c3C)CC2)c1	.	-0.1	1.7	-5.0
CCOC(=O)c1c(C)[nH]c(C(=O)COC(=O)COc2ccc(OC)cc2)c1C	10.0	-0.4	0.0	3.2
CCOC(=O)c1c(CSc2nc(C)cc(C)c2C#N)n(C)c2cc(Br)c(OC(C)=O)cc12	0.9	-0.2	0.5	-9.4
CCOC(=O)c1csc(NC(=O)COc2ccc(Cl)cc2Cl)n1	71.2*	-0.2	-0.3	-0.8
COc1ccc(/C(N)=N/OC(=O)c2cc(-c3ccccc3)nc3ccccc23)cc1	35.0	0.0	-1.4	-10.6
Cc1cccc(OCC(=O)N/N=C/c2cn[nH]c2-c2ccc(Cl)c(Cl)c2)c1	79.9*	-0.1	1.4	-23.2
O=C(N/N=C1/C(=O)c2cccc3cccc1c23)c1ccc(Cl)cc1	71.9*	-0.4	0.3	-21.1
COc1cc([N+](=O)[O-])ccc1NC(=O)Nc1nc2c(s1)CCCC2	73.0*	-0.1	0.4	-6.2
O=[N+]([O-])c1ccccc1NCc1c(O)ccc2ccccc12	89.1*	.	1.1	-11.3
COc1ccc(C(=O)c2ccc(N(C)C)cc2)c(OC)c1	.	0.5	0.8	-12.2
CC(NS(=O)(=O)c1ccc(OCC(=O)N2CCOCC2)c(Cl)c1)c1ccccc1 (stereo unspecified)	32.4	-0.1	1.3	-8.1
CC(=O)N1CCC(N(C(=O)Nc2ccc(F)cc2)C2CCCC2)CC1	-3.1	0.3	-0.5	-27.3
COc1ccc2[nH]c3c(=S)nc[nH]c3c2c1	5.6	-0.4	2.4	-14.2
O=C(Oc1cccc2cccnc12)c1cccc(N2C(=O)C3C4CCC(C4)C3C2=O)c1 (stereo unspecified)	83.9*	0.2	-1.1	1.7
COc1ccc(/C=C/C(=O)Nc2sc3c(c2C(=O)NCc2cccnc2)CCCC3)cc1	81.0*	-0.1	0.0	-4.5
NC1=NC[C@H](CC2CCCCC2)N1CCc1cc(C(F)(F)F)cc(C(F)(F)F)c1	94.4*	.	.	.
O=[N+]([O-])c1cccc(CSc2nnc3ccccn23)c1	-13.2	-0.1	2.0	-19.6
O=C(Nc1c(Cl)cc(Cl)cc1C(=O)NCC1CCCO1)c1ccco1 (stereo unspecified)	20.6	-0.3	-0.8	-2.9
CC1(C)N=C(SCC(=O)Nc2ccc(Cl)cc2)C(c2ccccc2)=N1	78.4*	-0.7	-3.9	13.2
CCN1/C(=C/C=C/c2oc3ccc4ccccc4c3[n+]2CC)Oc2ccc3ccccc3c21	70.0*	-0.4	-0.1	3.5
Cc1ccc(C(=O)c2cc(C)sc2NC(=O)CN2CCN(C(=O)c3ccco3)CC2)cc1	81.5*	-0.4	-1.0	-9.4
CC(C)Cc1nc(SCc2cccnc2)c2c(=O)n(C)c(=O)n(C)c2n1	18.1	-0.3	1.0	-3.0
CCOc1ccccc1CNc1ccc(O)cc1	-36.4	0.0	-1.2	-19.8
SMILES	CHOP inh	Hsp70 act	S1P4 agonist	S1P4 antagonist
CC(C)N(C1=N/C(=C\c2ccco2)C(=O)N1c1ccccc1)C(C)C	30.9	-0.4	1.6	7.4
COc1ccc2c(c1OC)C(=O)OC2Nc1nc(-c2ccc([N+](=O)[O-])cc2)cs1 (stereo unspecified)	-15.8	.	-1.2	10.4
O=P(OC1CCCCC1)(OC1CCCCC1)C(O)c1ccc(Cl)cc1Cl (stereo unspecified)	91.6*	-0.4	-1.2	12.4
CC(C)C[C@H](N)c1nnc(S(=O)(=O)Cc2cccc(F)c2)o1	-3.1	-0.1	0.8	-7.1
Cc1ccc(C)c(NC(=O)c2ccc3ccccc3n2)c1	80.1*	0.0	-0.1	-4.5
COc1ccc(C2OCC3(CO2)SC(=O)NC3=O)cc1 (stereo unspecified)	27.4	0.0	-0.4	-9.3
